What follows are compounds tested on Neuro-2a (assay: neurite formation score, plate-normalized to DMSO control mean 5.04 (score (0-8 scale)); higher = more or longer neurites). Details: 1 µM.
Method: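 Neuro-2a mouse neuroblastoma cells in PLL-coated 96-well plates were pre-treated for 1 h in DMEM(+) with each kinase inhibitor at 1 µM, then switched to serum-free DMEM(-) with inhibitor to induce neurite outgrowth and fixed about 2-3 h later. Three blinded observers scored neurite formation from 0 (no neurites) to 8 (long neurites on almost all cells).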

First: Cn1cnc(-c2cc3nccc(Oc4ccc(NC(=S)NC(=O)Cc5ccccc5)cc4F)c3s2)c1
Second: CCN(CCO)CCCOc1ccc2c(Nc3cc(CC(=O)Nc4cccc(F)c4)[nH]n3)ncnc2c1 [Barasertib (AZD1152-HQPA)]
The neurite formation score of the first is lower: 3.69 for the first, 4.69 for the second.

Compared with CNC(=O)c1cc(Oc2ccc(NC(=O)Nc3ccc(Cl)c(C(F)(F)F)c3)c(F)c2)ccn1 [Regorafenib monohydrate], C=CC(=O)Nc1cccc(Nc2nc(Nc3ccc(OCCOC)cc3)ncc2F)c1 is higher in neurite formation score: 4.69 for the first, 4.91 for the second.

First: Cc1cc(C)c(/C=C2\C(=O)Nc3ccccc32)[nH]1 [Semaxanib (SU5416)]
Second: O=C1c2ccccc2-c2n[nH]c3cccc1c23
The neurite formation score of the first is higher: 4.54 for the first, 4.02 for the second.

Going from O=C(O)[C@]1(Cc2cccc(Nc3nccs3)n2)CC[C@@H](Oc2cccc(Cl)c2F)CC1 to O=C(c1cccc(Cl)c1F)N1CCN(Cc2cccc(Nc3nccs3)n2)CC1, the neurite formation score rises from 3.69 to 4.14.

First: CO[C@H]1C[C@@H]2CC[C@@H](C)[C@@](O)(O2)C(=O)C(=O)N2CCCC[C@H]2C(=O)O[C@H]([C@H](C)C[C@@H]2CC[C@@H](OP(C)(C)=O)[C@H](OC)C2)CC(=O)[C@H](C)/C=C(\C)[C@@H](O)[C@@H](OC)C(=O)[C@H](C)C[C@H](C)/C=C/C=C/C=C/1C [Ridaforolimus (Deforolimus, MK-8669)]
Second: CNc1nc(-c2ccc3c(N)n[nH]c3c2)cc(N2C[C@@H](C(=O)NC3CCCCC3)CC[C@H]2C)n1
The neurite formation score of the first is lower: 4.21 for the first, 4.88 for the second.

Going from O=c1ncn2nc(Sc3ccc(F)cc3F)ccc2c1-c1c(Cl)cccc1Cl to Nc1ccc(-c2ccc3ncc4ccc(=O)n(-c5cccc(C(F)(F)F)c5)c4c3c2)cn1 [Torin 2], the neurite formation score falls from 4.29 to 3.21.

First: Cc1cnc(Nc2ccc(OCCN3CCCC3)cc2)nc1Nc1cccc(S(=O)(=O)NC(C)(C)C)c1
Second: CN1CCC(Nc2nc(Nc3ccc(Oc4ccccc4)cc3)c3c(=O)[nH]cc(Br)c3n2)CC1
The neurite formation score of the first is higher: 4.69 for the first, 3.29 for the second.

Going from COc1cc(N2CCC(N3CCN(C)CC3)CC2)ccc1Nc1ncnc(Nc2ccccc2S(=O)(=O)C(C)C)n1 to C[C@@H](Oc1cc(-n2cnc3ccc(CN4CCN(C)CC4)cc32)sc1C(N)=O)c1ccccc1C(F)(F)F, the neurite formation score falls from 5.24 to 4.29.

Going from Clc1ccc(Nc2nnc(Cc3ccncc3)c3ccccc23)cc1 [Vatalanib (PTK787) 2HCl] to COc1ccc(-c2cnc3c(-c4cccc5ncccc45)cnn3c2)cc1, the neurite formation score falls from 3.91 to 3.88.

Compared with CN(C)Cc1cccc(N=C(c2ccccc2)c2c(O)[nH]c3cc(C(N)=O)ccc23)c1, COc1c(C)c(C(=O)c2ccc(N)c(C(=O)O)c2)n2ccccc12 is higher in neurite formation score: 4.24 for the first, 4.96 for the second.

Going from O=C(NC(NC(=S)Nc1ccc(F)c([N+](=O)[O-])c1)C(Cl)(Cl)Cl)C(c1ccccc1)c1ccccc1 (stereo not given) to CCC[C@H](NC(=O)/C(C#N)=C/c1cccc(Br)n1)c1ccccc1, the neurite formation score falls from 3.96 to 1.24.

Going from COc1ccc(-c2ccc3ncc4c(c3c2)n(-c2ccc(N3CCNCC3)c(C(F)(F)F)c2)c(=O)n4C)cn1 to Cc1ccc(C(=O)Nc2cccc(C(F)(F)F)c2)cc1Nc1nc(-c2cccnc2)nc2c1cnn2C, the neurite formation score falls from 4.29 to 3.96.

Compared with NC1(C(=O)N[C@@H](CCO)c2ccc(Cl)cc2)CCN(c2ncnc3[nH]ccc23)CC1, Nc1ccc(C(=O)Nc2cccc(-c3nc(N4CCOCC4)c4oc5ncccc5c4n3)c2)cn1 is lower in neurite formation score: 5.57 for the first, 4.54 for the second.

First: CCCCCCCCCCCC(=O)OCC(CO)OC(=O)CCCCCCCCCCC (stereo not given) [1,2-Dilauroyl-sn-glycerol]
Second: CCCCCCCCc1ccc(CCC(N)(CO)CO)cc1 [Fingolimod (FTY720)]
The neurite formation score of the first is higher: 4.54 for the first, 3.63 for the second.

Compared with C#Cc1cccc(Nc2ncnc3cc4c(cc23)OCCOCCOCCO4)c1 [Icotinib], COc1cc2ncnc(Nc3ccc(O)c(Br)c3)c2cc1OC is lower in neurite formation score: 4.8 for the first, 4.47 for the second.

Going from Clc1ccc(Nc2nnc(Cc3ccncc3)c3ccccc23)cc1 [Vatalanib] to COc1cccc(-c2cc(=O)c3ccccc3o2)c1N, the neurite formation score falls from 4.69 to 3.57.

Going from OCCn1cc(-c2cnc3nnn(Cc4ccc5ncccc5c4)c3n2)cn1 to C[C@@H](Oc1ccc2[nH]nc(/C=C/c3cnn(CCO)c3)c2c1)c1c(Cl)cncc1Cl, the neurite formation score falls from 5.02 to 1.02.

First: COc1cc2ncnc(Sc3nnc(C)s3)c2cc1OC
Second: Cc1cc(C)c(/C=C2\C(=O)Nc3ccccc32)[nH]1
The neurite formation score of the first is lower: 4.96 for the first, 5.02 for the second.

Going from C[C@@H]1CN(CC(=O)Nc2ccc3c(c2)Cc2cccc(-c4cc(=O)cc(N5CCOCC5)o4)c2S3)C[C@H](C)O1 to Cc1nc(Nc2cnn(C3CCNCC3)c2)nc2c1N(C)C(=O)c1cc3ccccc3cc1N2C, the neurite formation score rises from 3.9 to 3.96.

First: CNc1nc(Nc2cnn(C3CCN(C4COC4)CC3F)c2Cl)ncc1C(F)(F)F (stereo not given)
Second: CS(=O)(=O)N1CCC(NC(=O)c2[nH]ncc2NC(=O)c2c(Cl)cccc2Cl)CC1
The neurite formation score of the first is higher: 4.88 for the first, 4.47 for the second.
